The structures appear in SMILES notation. Records with an inconclusive call do not appear. The source made the active and inactive calls. Calls come from the whole dose curve; as a rule, active = well fitted curve in the direction sought with a large enough effect; inconclusive = small, poorly fitted or top-dose-only effect, or another doubt; inactive = no such curve, though single readings can be large; an effect the other way counts as inactive or inconclusive.

A short description of assay [1]: qHTS of pediatric cancer cell lines to identify multiple opportunities for drug repurposing: Primary screen for SJ-GBM2 cells (AID 1347091). Note: potency is the fitted concentration of half-maximal effect. An outline of the steps:
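Eight- or eleven-point concentration series, 48 h treatment at 37 degrees C in growth media; readout CellTiter-Glo luminescence. Potency and efficacy were taken from the concentration-response curves.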
For orientation: Quantitative high-throughput screening tests each substance at several concentrations.

A short description of assay [2]: qHTS of pediatric cancer cell lines to identify multiple opportunities for drug repurposing: Primary screen for SK-N-MC cells (AID 1347093). Note: potency is the fitted concentration of half-maximal effect. An outline of the steps:
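Metabolically active cells were quantified by ATP-dependent luminescence (CellTiter-Glo, 15 min at room temperature) following 48 h treatment. Cells had been plated at 500-1,000 per well and settled for 5 h beforehand.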

The nature of assay [3]: qHTS of pediatric cancer cell lines to identify multiple opportunities for drug repurposing: Primary screen for NB-EBc1 cells (AID 1347095). Note: potency is the fitted concentration of half-maximal effect. An outline of the steps:
(§1)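 Quantitative HTS format: each compound titrated (MIPE 11 points from 0.78 nM, NPC 8 points from 0.59 nM) onto cells plated 5 hours earlier. After 48 h at 37 degrees C, CellTiter-Glo luminescence was recorded.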

Assay [4] can be described thus: qHTS of pediatric cancer cell lines to identify multiple opportunities for drug repurposing: Primary screen for U-2 OS cells (AID 1347096). Note: nearly all actives have a fitted effect of over 50% in size. An outline of the steps:
(§2)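 Cells (500-1,000/well) in growth media were settled 5 h at 37 degrees C, then given compounds for 48 h. Viability was read as CellTiter-Glo luminescence. Primary runs used MIPE at 11 points (0.78 nM-46 µM) and NPC at 8 points (0.59 nM-46 µM); follow-ups used 11 points.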

Assay [5] in a line: qHTS of pediatric cancer cell lines to identify multiple opportunities for drug repurposing: Primary screen for SK-N-SH cells (AID 1347098). Note: nearly all actives have a fitted effect of over 65% in size. Note: potency is the fitted concentration of half-maximal effect. In short, it runs like this:
(§3)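 Cells (500-1,000/well) rested 5 h, then received compounds for 48 h; metabolically active cells were measured by CellTiter-Glo luminescence. Final concentrations spanned up to 46 µM (MIPE, 11-point) or 0.59 nM-46 µM (NPC, 8-point) in primary screens, 11-point in follow-ups.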

Assay [6] can be described thus: qHTS of pediatric cancer cell lines to identify multiple opportunities for drug repurposing: Primary screen for NB1643 cells (AID 1347099). Note: nearly all actives have a fitted effect of over 50% in size. Note: potency is the fitted concentration of half-maximal effect. An outline of the steps:
as §1

Assay [7] is described as follows: qHTS of pediatric cancer cell lines to identify multiple opportunities for drug repurposing: Primary screen for LAN-5 cells (AID 1347100). Note: potency is the fitted concentration of half-maximal effect. In short, it runs like this: as §2
A short description of assay [8]: qHTS of pediatric cancer cell lines to identify multiple opportunities for drug repurposing: Primary screen for BT-12 cells (AID 1347101). Note: nearly all actives have a fitted effect of over 25% in size. In short, it runs like this: as §3
A short description of assay [9]: qHTS of pediatric cancer cell lines to identify multiple opportunities for drug repurposing: Primary screen for Rh18 cells (AID 1347102). Note: nearly all actives have a fitted effect of over 65% in size. An outline of the steps: as §2
A short description of assay [10]: qHTS of pediatric cancer cell lines to identify multiple opportunities for drug repurposing: Primary screen for OHS-50 cells (AID 1347103). Note: nearly all actives have a fitted effect of over 40% in size. Note: potency is the fitted concentration of half-maximal effect. An outline of the steps: as §3
Assay [11] in a line: qHTS of pediatric cancer cell lines to identify multiple opportunities for drug repurposing: Primary screen for RD cells (AID 1347104). Note: nearly all actives have a fitted effect of over 55% in size. Note: potency is the fitted concentration of half-maximal effect. An outline of the steps:
as §1

The nature of assay [12]: qHTS of pediatric cancer cell lines to identify multiple opportunities for drug repurposing: Primary screen for control Hh wild type fibroblast cells (AID 1347106).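 Note: series mostly up to about 46 µM; a drop in luminescence marks cytotoxicity and a rise apparent proliferation; nearly all actives have a fitted effect of over 55% in size.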 An outline of the steps:
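Viability after 48 h compound treatment at 37C, 500-1,000 cells/well, read as ATP luminescence with CellTiter-Glo. Primary screens used 11-point (MIPE, 0.78 nM-46 µM) or 8-point (NPC, 0.59 nM-46 µM) final concentrations; follow-up screens used 11-point dilutions.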

Assay [13] can be described thus: qHTS of pediatric cancer cell lines to identify multiple opportunities for drug repurposing: Primary screen for Rh30 cells (AID 1347107). Note: series mostly up to about 46 µM; nearly all actives have a fitted effect of over 75% in size. In short, it runs like this:
as §2

A short description of assay [14]: qHTS of pediatric cancer cell lines to identify multiple opportunities for drug repurposing: Primary screen for Rh41 cells (AID 1347108). Note: nearly all actives have a fitted effect of over 70% in size. Note: potency is the fitted concentration of half-maximal effect. An outline of the steps:
as §1

The nature of assay [15]: qHTS of pediatric cancer cell lines to identify multiple opportunities for drug repurposing: Primary screen for MG 63 (6-TG R) cells (AID 1347105). Note: nearly all actives have a fitted effect of over 50% in size. An outline of the steps: as §1
Assay [16] can be described thus: qHTS of pediatric cancer cell lines to identify multiple opportunities for drug repurposing: Primary screen for Saos-2 cells (AID 1347097). Note: nearly all actives have a fitted effect of over 40% in size. Note: potency is the fitted concentration of half-maximal effect. An outline of the steps: as §1
A short description of assay [17]: qHTS of pediatric cancer cell lines to identify multiple opportunities for drug repurposing: Confirmatory screen for A673 cells (AID 1347110).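 Note: cells exposed to compound for 48 h before the viability read; nearly all actives have a fitted effect of over 65% in size.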 Note: potency is the fitted concentration of half-maximal effect. In short, it runs like this: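 Forty-eight-hour viability assay. Follow-up compounds ran at 11-point dilutions; positive control bortezomib at 2.3 uM final, neutral control DMSO.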
Assay [18] is described as follows: qHTS of pediatric cancer cell lines to identify multiple opportunities for drug repurposing: Primary screen for BT-37 cells (AID 1347094). Note: potency is the fitted concentration of half-maximal effect. In short, it runs like this: as §1
A short description of assay [19]: qHTS of pediatric cancer cell lines to identify multiple opportunities for drug repurposing: Primary screen for A673 cells (AID 1347092). Note: nearly all actives have a fitted effect of over 45% in size. Note: potency is the fitted concentration of half-maximal effect. In short, it runs like this:
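Titration-based qHTS on A673 cells: MIPE compounds spanned 11 points (0.78 nM to 46 µM final), NPC compounds 8 points (0.59 nM to 46 µM final). Viability after 48 h was measured by ATP luminescence.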

A short description of assay [20]: qHTS of pediatric cancer cell lines to identify multiple opportunities for drug repurposing: Confirmatory screen for NB1643 cells (AID 1347109). Note: nearly all actives have a fitted effect of over 45% in size. An outline of the steps: as §2

As for `O=S(=O)(O)C(F)(F)C(F)(F)C(F)(F)C(F)(F)F`, the Potency result in assay [1], in [2], in [3], in assay [4], in assay [5] and in assay [6] was “inactive” each time. Besides, the Potency result in [7], in assay [8], in assay [9], in assay [10], in assay [11] and in assay [12] was “inactive” in each case. Further, the Potency result in assay [13] and in assay [14] was “inactive” in each case.

On to `C=CCC1=C(C)C(OC(=O)C2C(C=C(C)C)C2(C)C)CC1=O` (stereo not drawn), for which the Potency is 30.6 µM (active) in assay [1], 38.6 µM (active) in assay [2], 68.6 µM (active) in assay [3] and 28.2 µM (active) in assay [10]. In addition, the Potency entry in [5], in assay [9], in [15] and in [12] was “inactive” each time.

In the case of `COC(=O)[C@@H](N)CCCN=C(N)N[N+](=O)[O-]`, the Potency result in assay [1], in assay [3], in assay [4], in assay [16], in assay [7] and in assay [8] was “inactive” in each case. In addition, the Potency entry in assay [9], in assay [10], in [15], in [13] and in assay [14] was “inactive” throughout. The Potency was 6.62 µM (active) in assay [2], 6.07 µM (active) in assay [5] and 9.35 µM (active) in assay [6].

With `CC(C)(C)c1cc(C=C(C#N)C#N)cc(Br)c1O`, the Potency in assay [1] is 2.64 µM (active); in [3], 4.69 µM (active); in assay [10], 30.6 µM (active). In addition, the Potency result in assay [4], in [9], in assay [12], in [13] and in assay [14] was “inactive” in each case.

As to `O=[N+]([O-])c1c2ccccc2cc2ccccc12`, the Potency entry in [1], in assay [4], in [7], in assay [8], in assay [9] and in assay [13] was “inactive” each time.

Consider `CC(=Cc1csc(C)n1)[C@@H]1C[C@H]2O[C@@H]2CCC[C@H](C)[C@@H](O)[C@@H](C)C(=O)C(C)(C)[C@@H](O)CC(=O)O1`, for which the Potency in [1], in assay [2], in assay [3], in assay [16], in [7] and in assay [10] was 0.001 µM (active) throughout. Further, the Potency in [17] is 0.0185 µM (active). The Potency entry in [4], in assay [5], in assay [9], in assay [12] and in assay [13] was “inactive” in each case.

With `O=S(=O)(CC1CS1)c1ccc(Oc2ccccc2)cc1` (stereo not drawn), the Potency is 26.4 µM (active) in assay [1]; 19.3 µM (active) in assay [18]; 23.5 µM (active) in assay [3]; 18.7 µM (active) in assay [16]; 24.1 µM (active) in [5]; 18.7 µM (active) in assay [6]. Also, the Potency was 23.5 µM (active) in assay [7], 30.6 µM (active) in assay [10] and 18.7 µM (active) in assay [14]. For the same compound, the Potency entry in [4] and in [12] was “inactive” throughout.

Regarding `COc1cccc2c1[C@]13CCN(CC4CC4)[C@H](C2)[C@]1(OC)CCC(=O)C3`, the Potency result in assay [19], in assay [2], in [18], in [3], in assay [4] and in assay [16] was “inactive” throughout. In addition, the Potency result in assay [5], in assay [6], in assay [7], in assay [8], in assay [9] and in assay [10] was “inactive” in each case. In addition, the Potency result in assay [11], in assay [12], in [13] and in assay [14] was “inactive” each time.

As for `C=C1C[C@H]2[C@H]3CCC(=O)[C@@]3(C)CC[C@@H]2[C@@]2(C)C=CC(=O)C=C12`, the Potency result in [1], in assay [3], in [4], in [16], in assay [5] and in assay [7] was “inactive” throughout. The Potency result in [9], in assay [11], in [15], in assay [12] and in assay [13] was “inactive” throughout.

Consider `CN[C@@H](C)[C@H](O)c1ccccc1`, for which the Potency result in assay [19], in [2], in assay [3], in assay [4], in assay [16] and in assay [5] was “inactive” throughout. Also, the Potency result in [7], in [8], in assay [9], in [10], in assay [11] and in [15] was “inactive” each time. Moreover, the Potency entry in [13] and in assay [14] was “inactive” throughout.

`CC(C)Oc1cccc(NC(=O)c2ccccc2C(F)(F)F)c1`: the Potency entry in [19], in assay [18], in [4], in assay [6], in assay [11] and in assay [13] was “inactive” throughout. The Potency entry in assay [14] was “inactive”. Moreover, the Potency in assay [10] was 25.2 µM (active).

In the case of `CCNC(=O)CC1N=C(c2ccc(Cl)cc2)c2cc(OC)ccc2-n2c(C)nnc21` (stereo not drawn), the Potency in assay [19] was 2.96 µM (active); in assay [2], 2.96 µM (active); in assay [3], 20.9 µM (active); in assay [5], 15.2 µM (active); in assay [6] it was 14.8 µM (active); in [7] it was 10.5 µM (active). Besides, the Potency in assay [10] was 21.7 µM (active); in assay [11], 5.9 µM (active). The Potency result in [4] was “inactive”.

As to `COC1=C[C@@H]2[C@@H]3Cc4ccc(OC)c(O)c4[C@]2(CCN3C)CC1=O`, the Potency in [19] is 1.48 µM (active); in assay [2], 13.2 µM (active); in [3] it was 20.9 µM (active); in assay [5], 6.07 µM (active); in assay [6], 5.9 µM (active); in assay [14], 3.72 µM (active). In addition, the Potency entry in assay [4], in assay [16], in assay [8], in assay [9] and in assay [10] was “inactive” in each case.

Turning to `C[C@]12Cc3cn[nH]c3C[C@@H]1CC[C@@H]1[C@H]2CC[C@@]2(C)[C@H]1CC[C@]2(C)O`, the figures for the Potency in assay [19] and in assay [2] were 14.8 µM (active) and 0.469 µM (active), respectively. Further, the Potency entry in assay [4], in assay [16], in assay [5], in assay [6], in assay [7] and in assay [8] was “inactive” throughout. Further, the Potency entry in [9], in assay [11], in assay [15], in [12], in assay [14] and in [20] was “inactive” in each case. For the same compound, in assay [17], the Potency result is “inactive”.

`CC(=O)O[C@@]12CO[C@H]1C[C@H](O)[C@@]1(C)C(=O)[C@H](O)C3=C(C)[C@@H](O)C[C@@](O)([C@@H](OC(=O)c4ccccc4)[C@@H]21)C3(C)C`: the Potency is 1.48 µM (active) in assay [19]; 1.32 µM (active) in [2]; 2.09 µM (active) in assay [3]; 2.64 µM (active) in assay [16]; 2.64 µM (active) in assay [7]; 1.72 µM (active) in assay [10]. Further, the Potency result in assay [4], in assay [6], in [9], in [12] and in assay [13] was “inactive” throughout.

For the compound `Clc1ccccc1C(c1ccccc1)(c1ccccc1)n1cccn1`, the Potency entry in [19], in [2], in assay [18], in [4], in [16] and in assay [5] was “inactive” each time. Besides, the Potency entry in [7], in assay [8], in [9], in assay [11], in [15] and in assay [12] was “inactive” throughout. Moreover, the Potency entry in [13] and in assay [14] was “inactive” throughout.

For `COc1ccc(C(=O)c2c(C)n(CCN3CCOCC3)c3cc(I)ccc23)cc1`, the Potency in [19] was 14.8 µM (active); in assay [2], 1.48 µM (active); in [3] it was 20.9 µM (active); in assay [16], 18.7 µM (active); in assay [6], 14.8 µM (active); in assay [10], 19.3 µM (active). Further, the figures for the Potency in [11], in assay [14] and in assay [17] were 18.7 µM (active), 18.7 µM (active) and 26.1 µM (active), respectively. Also, the Potency result in assay [12] and in [13] was “inactive” in each case.

These data come from PubChem BioAssay (NCATS).
